# Records with an inconclusive call do not appear. A call without a number means that no potency is given here. Active and inactive are the calls of the source. The call rests on the fitted dose curve; in most records, active means well fitted cell-killing curve with a large enough effect; inconclusive means small, poorly fitted or top-dose-only effect; inactive means flat fitted curve, though single readings scatter.
# Assay: qHTS assay to identify small molecule inhibitors of chordoma cells - UCH-2 (AID 1259356)
# Conditions: UCH-2 chordoma viability, CellTiter-Glo ATP luminescence, 48 h; series mostly up to 46.1 µM
# Potency means the concentration at half of the fitted maximal effect.
row,Compound,Potency
1,CC(C)[N+](C)(C)CC(O)COc1cccc2ccccc12 (stereo unspecified),inactive
2,C/C=C/C=N/NC(=O)c1ccncc1,inactive
3,OC[C@H]1O[C@@H]2O[C@H]3[C@H](O)[C@@H](O)[C@@H](O[C@H]4[C@H](O)[C@@H](O)[C@@H](O[C@H]5[C@H](O)[C@@H](O)[C@@H](O[C@H]6[C@H](O)[C@@H](O)[C@@H](O[C@H]7[C@H](O)[C@@H](O)[C@@H](O[C@H]8[C@H](O)[C@@H](O)[C@@H](O[C@H]1[C@H](O)[C@H]2O)O[C@@H]8CO)O[C@@H]7CO)O[C@@H]6CO)O[C@@H]5CO)O[C@@H]4CO)O[C@@H]3CO,inactive
4,CCOCCn1c(N2CCCN(C)CC2)nc2ccccc21,inactive
5,Nc1ccc(C(=O)NCC(=O)O)cc1,inactive
6,O=S(=O)(O)c1ccc(O)cc1,inactive
7,Cc1ncc(CO)c(C=O)c1O,inactive
8,CC(C)[C@@H]1CC[C@@H](C)CC1=O,inactive
9,N#CCC(=O)NN,inactive
10,C=C[C@H]1CN2CC[C@H]1C[C@@H]2[C@@H](O)c1ccnc2ccc(OC)cc12,inactive
11,OCc1ccccn1,inactive
12,O=C(O)C(Cc1cc(I)c(O)c(I)c1)c1ccccc1 (stereo unspecified),inactive
13,CC(C)NCC(O)c1ccc2ccccc2c1 (stereo unspecified),inactive
14,C[N+]1(CC2COC(c3ccccc3)(C3CCCCC3)O2)CCCCC1 (stereo unspecified),inactive
15,CC(C)Nc1cccnc1N1CCN(C(=O)c2cc3cc(NS(C)(=O)=O)ccc3[nH]2)CC1,inactive
16,C=C[C@H]1CN2CC[C@H]1C[C@H]2[C@H](O)c1ccnc2ccc(OC)cc12,inactive
17,NC1CCN(c2nc3c(cc2F)c(=O)c(C(=O)O)cn3-c2ccc(F)cc2F)C1 (stereo unspecified),inactive
18,CC(=C(CCOC(=O)C(C)C)SSC(CCOC(=O)C(C)C)=C(C)N(C=O)Cc1cnc(C)nc1N)N(C=O)Cc1cnc(C)nc1N,inactive

row,Compound,Potency
1,CCN1/C(=C/C=C/c2sc3ccccc3[n+]2CC)Sc2ccccc21,5.8 µM (active)
2,CCN1CCN(C(=O)N[C@@H](C(=O)N[C@@H]2C(=O)N3C(C(=O)O)=C(CSc4nnnn4C)CS[C@H]23)c2ccc(O)cc2)C(=O)C1=O,inactive
3,CC(=O)OCC1=C(C(=O)O)N2C(=O)[C@@H](NC(=O)CSc3ccncc3)[C@H]2SC1,inactive
4,Nc1nc(-c2ccccc2)c(Br)c(=O)[nH]1,inactive
5,CC(=O)Nc1ccc(OCC(O)CNC(C)C)cc1 (stereo unspecified),inactive
6,OCCOCCN1CCN(C2=Nc3ccccc3Sc3ccccc32)CC1,inactive
7,CC(O)Cn1cnc2c1c(=O)n(C)c(=O)n2C (stereo unspecified),inactive
8,N[C@H](C(=O)O)[C@@H](O)c1ccc(O)c(O)c1,inactive
9,CCOC(=O)c1c(N)sc2c1CCN(Cc1ccccc1)C2,inactive
10,Oc1c(Cl)cc(Cl)c(Cl)c1Cc1c(O)c(Cl)cc(Cl)c1Cl,inactive
11,C=C[C@@]1(C)CC(=O)[C@]2(O)[C@@]3(C)[C@@H](O)CCC(C)(C)[C@@H]3[C@H](O)[C@H](OC(C)=O)[C@@]2(C)O1,inactive
12,CC(=O)Nc1ccc(OC(=O)c2ccccc2OC(C)=O)cc1,inactive
13,CC(C)(C)CC(C)(C)c1ccc(O)c(-n2nc3ccccc3n2)c1,inactive
14,CN(C)C(=O)Nc1ccc(Cl)c(Cl)c1,inactive
15,CC(C)Cc1ccc(CC(=O)O)cc1,inactive
16,O=C(O)CCC(=O)Nc1ccc(S(=O)(=O)Nc2nccs2)cc1,inactive
17,CNCCc1ccccn1,inactive
18,CN1CCC(OC(c2ccccc2)c2ccccc2)CC1,inactive
